The text below walks through data of PubChem BioAssay AID651718 (The Scripps Research Institute Molecular Screening Center, 2012).

Among all 360,000 compounds or so, about 2,700 (0.75%) were called active. Only a selection was taken, and actives are over-represented in it overall. Values without a mark were called inactive. Cut-off read from the data, not from the text of the source: active = inhibition above about 4.5%; inactive = the rest.

One may read the inhibition as the relative decrease from the control value, in per cent.

In this assay the test system is Methionine sulfoxide reductase A (Bos taurus). The assay can be described thus: inhibition of methionine sulfoxide reductase A – biochemical, absorbance, bovine, HTS, primary screen (AID 651718).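 Note: 0% = vehicle wells with enzyme and 100% = reference inhibitor wells.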 The following applies: purified bovine MsrA, absorbance read-out; at 15.5 µM; active compounds read high.
Take `COc1ccc(S(=O)(=O)Nc2ccc3c(c2)C(=O)N([C@H](C)CO)C[C@H](C)[C@@H](CN(C)C)OCCCC[C@H](C)O3)cc1`: the inhibition is 0.52%.
Next, `COc1ccc(S(=O)(=O)N2CCCCCC2)cc1NC(=O)Cc1ccc(OC)c(OC)c1`: -0.53%; `Cc1[nH]c2ccccc2c1CC(=O)Nc1ccc(Nc2cccnc2)c(-c2cccc(Cl)c2)c1`: 0.91%.
As to `COc1ccc2[nH]c(=O)c(CNc3ccc(C)c(C)c3)cc2c1`, the inhibition was 1%.
Regarding `O=C1N/C(=N\N=C\c2ccco2)SC1Cc1ccc(F)cc1` (stereo not drawn), the inhibition was 2.66%.
With `CC(C)Oc1c(Br)cc(Br)cc1/C=N/NC(N)=S` the figure was 6.79% (active); with `CCOc1cc(/C=N/NC(=O)c2c(C)nc3ccc(Cl)cn23)ccc1O`, 6.4% (active); with `CCOc1ccc2ccccc2c1/C=N/NC(=O)c1c(C)cc(C)[nH]c1=O`, 2.01%.
Next, `C[C@H]1CN([C@@H](C)CO)C(=O)CCCn2nncc2CO[C@@H]1CN(C)C(=O)Nc1ccc(N2CCN(C)CC2)cc1`: -0.42%; `COc1cccc(CNC(=O)[C@H]2CCCN2C(=O)[C@H]2CCCN2C(=O)c2ccc(F)cc2)c1`: -0.32%.
For the compound `N=C1c2ccccc2-c2ccccc21`, the inhibition is 0.22%.
With `Cc1c(C(=O)OC(C)C)sc(NC(=O)c2cccnc2)c1C#N` the figure was 0.08%; with `COCCNC(=S)N(CCc1c(C)[nH]c2ccc(C)cc12)Cc1cccnc1`, -1.51%; with `CC(C)CC(CCc1ccccc1)OS(N)(=O)=O` (stereo not drawn), 0.27%.
As to `O=C(CCC(=O)N/N=C/c1ccc(Br)o1)N/N=C/c1ccc(Br)o1`, the inhibition is 1%.
Next, `COc1cc(/C=C/C(=O)OCC(=O)N2CCOCC2)ccc1OCC#N`: 2.74%; `O=C(/C=C/c1ccco1)NC(=S)N1CCCCC1`: 2.5%; `CCCCNc1cccc2c1S(=O)(=O)N[C@@H](C)CO2`: 0.33%.
With `CN1C(=O)C2CC(O)C(SC3CC4C(=O)N(C)C(=O)C4CC3O)CC2C1=O` (stereo not drawn) the figure was -0.2%.
Consider `O=C(N/N=C\c1ccc(-c2ccc(Cl)c(Cl)c2)o1)C(=O)N1CCCC1`, for which the inhibition was -0.58%.
Next, `CCOC(=O)c1c(C(C#N)C#N)cc(C)nc1C`: 5.28% (active); `CC(=O)C(C)n1cnc2scc(-c3ccc(C)cc3)c2c1=O` (stereo not drawn): 0.23%; `COc1ccc(-n2nnnc2SCC(=O)c2ccc(OC)c(OC)c2)cc1`: 1.76%.
